# Several values for one entry are separate records, joined by “and”; a condition that tells them apart may be missing. Identical values can stand only once. Inconclusive results are not listed. Activity calls are given as the source filed them.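 How the source made its calls, unless noted: active means normalized viability below 100% at a tested concentration; inactive means the rest.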
# Legend:
# [1] = viability loss in pontine glioma line – cell-based, SU-DIPG-XXV, MIPE5.0, CellTiter-Glo, qHTS, dose response (AID 1347065; cut-off not given, nearly all actives have AC50 up to about 26 µM;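 further: cells exposed to compound for 48 hours before ATP readout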); details: CellTiter-Glo ATP luminescence
# [2] = growth inhibition of DIPG cells – cell-based, MIPE4.0 library, CellTiter-Glo luminescence, qHTS (AID 1347066; cut-off not given, nearly all actives have AC50 up to about 30 µM;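 further: cells exposed to compound for 48 hours before readout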); details: SU-DIPG-VI viability, CellTiter-Glo ATP luminescence
# [3] = JHH-DIPG-1 glioma cell viability, MIPE5.0 library, CellTiter-Glo luminescence, qHTS (AID 1347067; cut-off not given, nearly all actives have AC50 up to about 26 µM;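 further: cells exposed to compound for 48 hours before readout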); details: JHH-DIPG-1 glioma viability, CellTiter-Glo ATP luminescence
# [4] = growth inhibition of DIPG cells – cell-based, MIPE5.0 library, qHTS (AID 1347068; cut-off not given, nearly all actives have IC50 up to about 30 µM); details: SU-DIPG-XXV viability
# [5] = compounds altering HSF1 focus formation in cells – imaging, Selleck Cancer Library (AID 1347162; in the data active means plate-normalised HSF1 focus index below about 0.46); details: human cells, HSF1 nuclear foci imaging, at 10 µM; SSMD: measured here: HSF1 foci SSMD mean; cell count: measured here: cell number; plate-normalised HSF1 focus index: stronger effect = lower value
# [6] = blockers of cellular phospholipid synthesis – cell-based, LOPAC library, screen 4, primary screen (AID 1347384; call rule not given here); details: animal cells, phospholipid biosynthesis inhibition screen; at 10 µM
# [7] = drug combination growth inhibition, ovarian cancer – cell-based, oncology-focused library, rucaparib conditional, profiling panel (AID 1508598); details: patient-derived ovarian cancer cells, CellTiter-Glo viability, 144 h, stronger effect = lower value
# [8] = MELAS cybrid and Rieske KO viability enhancers – cell-based, MELAS cybrids, Rieske KO mouse fibroblasts, CellTiter-Glo, primary screen (AID 1508586;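 active means mean z-score across replicates of 1.96 or higher in either the MELAS or the Rieske mutant cell line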;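 further: z relative to plate mean and SD of compound and empty wells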); details: low glucose
# [9] = at 0.000305 µM, OCI-C5x cells, with rucaparib 10 µM, 100% = cells with rucaparib alone
# [10] = at 0.000305 µM, OCI-C5x cells, without rucaparib
# [11] = at 0.000305 µM, OCI-P5x cells, with rucaparib 20 µM, 100% = cells with rucaparib alone
# [12] = at 0.000305 µM, OCI-P5x cells, without rucaparib
# [13] = at 0.00122 µM, OCI-C5x cells, with rucaparib 10 µM, 100% = cells with rucaparib alone
# [14] = at 0.00122 µM, OCI-C5x cells, without rucaparib
# [15] = at 0.00122 µM, OCI-P5x cells, with rucaparib 20 µM, 100% = cells with rucaparib alone
# [16] = at 0.00122 µM, OCI-P5x cells, without rucaparib
# [17] = at 0.00488 µM, OCI-C5x cells, with rucaparib 10 µM, 100% = cells with rucaparib alone
# [18] = at 0.00488 µM, OCI-C5x cells, without rucaparib
# [19] = at 0.00488 µM, OCI-P5x cells, with rucaparib 20 µM, 100% = cells with rucaparib alone
# [20] = at 0.00488 µM, OCI-P5x cells, without rucaparib
# [21] = at 0.0195 µM, OCI-C5x cells, with rucaparib 10 µM, 100% = cells with rucaparib alone
# [22] = at 0.0195 µM, OCI-C5x cells, without rucaparib
# [23] = at 0.0195 µM, OCI-P5x cells, with rucaparib 20 µM, 100% = cells with rucaparib alone
# [24] = at 0.0195 µM, OCI-P5x cells, without rucaparib
# [25] = at 0.0781 µM, OCI-C5x cells, with rucaparib 10 µM, 100% = cells with rucaparib alone
# [26] = at 0.0781 µM, OCI-C5x cells, without rucaparib
# [27] = at 0.0781 µM, OCI-P5x cells, with rucaparib 20 µM, 100% = cells with rucaparib alone
# [28] = at 0.0781 µM, OCI-P5x cells, without rucaparib
# [29] = at 0.313 µM, OCI-C5x cells, with rucaparib 10 µM, 100% = cells with rucaparib alone
# [30] = at 0.313 µM, OCI-C5x cells, without rucaparib
# [31] = at 0.313 µM, OCI-P5x cells, with rucaparib 20 µM, 100% = cells with rucaparib alone
# [32] = at 0.313 µM, OCI-P5x cells, without rucaparib
# [33] = at 1.25 µM, OCI-C5x cells, with rucaparib 10 µM, 100% = cells with rucaparib alone
# [34] = at 1.25 µM, OCI-C5x cells, without rucaparib
# [35] = at 1.25 µM, OCI-P5x cells, with rucaparib 20 µM, 100% = cells with rucaparib alone
# [36] = at 1.25 µM, OCI-P5x cells, without rucaparib
# [37] = at 5 µM, OCI-C5x cells, with rucaparib 10 µM, 100% = cells with rucaparib alone
# [38] = at 5 µM, OCI-C5x cells, without rucaparib
# [39] = at 5 µM, OCI-P5x cells, with rucaparib 20 µM, 100% = cells with rucaparib alone
# [40] = at 5 µM, OCI-P5x cells, without rucaparib
structure (smiles),measurement,setting,value
COc1ccccc1OCC(O)CN1CCN(CC(=O)Nc2c(C)cccc2C)CC1 (stereo unspecified),outcome,[1],inactive
same,outcome,[2],inactive
same,outcome,[3],inactive
same,outcome,[4],inactive
same,SSMD,[5],2.29
same,cell count,[5],7450
same,plate-normalised HSF1 focus index,[5],1.14 (inactive)
same,outcome,[6],inactive
same,viability,[7]; [9],108% (inactive)
same,viability,[7]; [10],113% (inactive)
same,viability,[7]; [11],102% (inactive)
same,viability,[7]; [12],108% (inactive)
same,viability,[7]; [13],114% (inactive)
same,viability,[7]; [14],124% (inactive)
same,viability,[7]; [15],96% (active)
same,viability,[7]; [16],106% (inactive)
same,viability,[7]; [17],115% (inactive)
same,viability,[7]; [18],113% (inactive)
same,viability,[7]; [19],93.5% (active)
same,viability,[7]; [20],109% (inactive)
same,viability,[7]; [21],106% (inactive)
same,viability,[7]; [22],107% (inactive)
same,viability,[7]; [23],94.5% (active)
same,viability,[7]; [24],108% (inactive)
same,viability,[7]; [25],108% (inactive)
same,viability,[7]; [26],114% (inactive)
same,viability,[7]; [27],101% (inactive)
same,viability,[7]; [28],106% (inactive)
same,viability,[7]; [29],110% (inactive)
same,viability,[7]; [30],118% (inactive)
same,viability,[7]; [31],94.5% (active)
same,viability,[7]; [32],107% (inactive)
same,viability,[7]; [33],102% (inactive)
same,viability,[7]; [34],121% (inactive)
same,viability,[7]; [35],104% (inactive)
same,viability,[7]; [36],92.6% (active)
same,viability,[7]; [37],67.5% (active)
same,viability,[7]; [38],39.4% (active)
same,viability,[7]; [39],49.6% (active)
same,viability,[7]; [40],23.6% (active)
Cn1nnc2c(C(N)=O)ncn2c1=O,outcome,[1],inactive
same,outcome,[2],inactive
same,outcome,[3],inactive
same,outcome,[4],inactive
same,SSMD,[5],1.56
same,cell count,[5],7070
same,plate-normalised HSF1 focus index,[5],1.09 (inactive)
same,z-score,"[8]; MELAS cybrid survival, CellTiter-Glo 48 h, stronger effect = higher value",-0.452 (inactive) and 0.68 (inactive) and -0.709 (inactive)
same,z-score,"[8]; Rieske KO mouse fibroblast survival, CellTiter-Glo 72 h",0.371 and -0.0371 and -0.913
same,viability,[7]; [9],103% (inactive)
same,viability,[7]; [10],108% (inactive)
same,viability,[7]; [11],91% (active)
same,viability,[7]; [12],88.3% (active)
same,viability,[7]; [13],103% (inactive)
same,viability,[7]; [14],109% (inactive)
same,viability,[7]; [15],108% (inactive)
same,viability,[7]; [16],98.5% (active)
same,viability,[7]; [17],113% (inactive)
same,viability,[7]; [18],110% (inactive)
same,viability,[7]; [19],110% (inactive)
same,viability,[7]; [20],101% (inactive)
same,viability,[7]; [21],118% (inactive)
same,viability,[7]; [22],108% (inactive)
same,viability,[7]; [23],106% (inactive)
same,viability,[7]; [24],106% (inactive)
same,viability,[7]; [25],102% (inactive)
same,viability,[7]; [26],101% (inactive)
same,viability,[7]; [27],112% (inactive)
same,viability,[7]; [28],104% (inactive)
same,viability,[7]; [29],101% (inactive)
same,viability,[7]; [30],104% (inactive)
same,viability,[7]; [31],111% (inactive)
same,viability,[7]; [32],109% (inactive)
same,viability,[7]; [33],108% (inactive)
same,viability,[7]; [34],90.4% (active)
same,viability,[7]; [35],106% (inactive)
same,viability,[7]; [36],110% (inactive)
same,viability,[7]; [37],96.4% (active)
same,viability,[7]; [38],92.7% (active)
same,viability,[7]; [39],95.5% (active)
same,viability,[7]; [40],114% (inactive)

# — PubChem BioAssay
